# Assays:
# Experiment in all cases: PBM binding z-score (relative to random genomic background probes); higher = stronger binding; sequences stand for … in GC…GCGATTGACAGCGTAGAATGAAGG
# [1] = tested on: PPARg:RXRa DBDmut IVT, anti-RXR (DBD mutation: RXRa K156A/R161A, NR concentration 270 nM, RXRa partner concentration 90 nM)
# Method in brief: (§1)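 Random background probes are the reference for binding z-scores. These scores derive from regression-normalized fluorescence on custom Agilent 4×180K protein-binding microarrays incubated 1 h with ligand-free nuclear receptor dimers. Binding was detected with antibodies against each partner (one per run).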
# [2] = tested on: PPARg:RXRa IVT, anti-PPARg (NR concentration 270 nM, RXRa partner concentration 90 nM)
# Method in brief: as §1
# [3] = tested on: PPARg DBDmut:RXRa IVT, anti-PPARg (DBD mutation: PPARg1 K132A/R137A, NR concentration 270 nM, RXRa partner concentration 90 nM)
# Method in brief: as §1
# [4] = tested on: PPARg DBDmut IVT, anti-PPARg (DBD mutation: PPARg1 K132A/R137A, NR concentration 270 nM)
# Method in brief: as §1
# [5] = tested on: PPARg homodimer (NR concentration 180 nM)
# Method in brief: as §1
# [6] = tested on: PXR:RXRa (NR concentration 270 nM, RXRa partner concentration 90 nM)
# Method in brief: as §1
# [7] = tested on: PXR homodimer (NR concentration 270 nM)
# Method in brief: as §1
# [8] = tested on: RARa:RXR (NR concentration 270 nM, RXRa partner concentration 90 nM)
# Method in brief: as §1
# [9] = tested on: RARa homodimer (NR concentration 270 nM)
# Method in brief: as §1
# [10] = tested on: RARb:RXRa (NR concentration 270 nM, RXRa partner concentration 90 nM)
# Method in brief: as §1
Sequence,PBM binding z-score [1],PBM binding z-score [2],PBM binding z-score [3],PBM binding z-score [4],PBM binding z-score [5],PBM binding z-score [6],PBM binding z-score [7],PBM binding z-score [8],PBM binding z-score [9],PBM binding z-score [10]
TCCCGGAGGACACGAAAGGTCAGAGCTCGACATC,1.58,1.17,-0.696,-0.402,2.86,3.87,0.5,4.24,1.11,4.25
GAAACAGGGTCAGCTAGAGGCCAGAGTATGGAAA,2.53,3.11,0.33,-0.985,3.56,3.46,-0.0723,4.93,0.262,4.14
TCGTGTAGGTTAGTCGGGGCATTCAGCCAACATA,2.15,1.92,-0.257,-0.153,0.862,0.845,0.707,0.886,0.866,0.996
CCTGCTAGGTCAATGGTAAGCTAAAGCAGCTCGC,4.33,3.43,-1.49,-0.489,1.05,0.564,-0.596,1.5,-0.463,3.79
CCTACTGAGCCAAGGTCATTGATCAGTCAAAGCA,0.598,0.834,-0.559,-0.729,2.66,3.69,2.46,3.64,1.47,3.15
AGAATGAGGTTATTAAGGTCAGGGAATTGCGGTC,4.18,4.42,1.61,0.235,2.65,5.11,11.1,4.38,1.85,3.79
ACTATTAGTTGACTGAGGGCAACCGATACGACGC,0.524,0.702,1.12,0.733,0.7,1.06,1.3,0.779,0.713,1.41
CGTCCAAGGTCAATGCTAGGTCAGTCAAAGCATT,3.29,3.92,0.558,-0.362,4.74,4.84,1.29,5.75,1.17,5.36
ATCTCTAGGTAACCAAGTTAAGTGAATGCCGAAC,3.43,2.78,0.758,1.07,0.347,0.282,0.739,0.368,1.13,0.317
CCTGCTATGTCAATGGTCAGCTAAAGCAGCTCGC,0.388,0.02,-1.09,-1.11,-0.369,-0.209,-0.703,-0.142,-0.762,0.77
ATCTCTAAGTAACCAAGTTCAGTGAATGCCGAAC,-0.304,0.256,0.36,0.891,0.71,1.3,1.61,0.788,0.561,1.16
CGAACTAGGTTATCCAGGACAGTGAATACATTGA,6.42,5.96,0.89,0.666,0.877,0.173,0.527,0.654,0.298,0.828
ATCTGTAGGTAAAAGTTCAGTGAATCCCGAGGAT,1.88,3.51,0.891,0.681,1.13,2.01,1.1,2.07,1,2.38
CATACTGGGCCACGAAAGGTCATTGATTCAGTGA,4.74,5.55,1.83,0.862,2.89,5.4,1.75,5.41,0.959,4.16
TGAATGAGGTTATAAGATCAGGAAACGTTGCAAA,0.583,1.52,0.845,1.12,0.661,0.789,0.0316,1.46,0.238,1.15
GGAATGAGGGCAAGTTGATAGCAGAGTTTGATGG,4.98,3.82,1.16,-0.0155,1.37,1.05,1.87,0.695,0.0185,2.64
AGTGAAAGTTCACTAGGTAACGTAAGATTCAGCT,2.6,4.86,1.41,0.57,2.04,3.61,2,3.07,0.607,4.44
ATCTCTAGGTAAAGTTAAGTGAAAGATCGATAGA,2.61,1.99,0.949,2.08,0.251,-0.00139,0.451,0.249,0.961,0.312
ACAGACAGGTGATGAAGGTAACTCCGGCTATCAT,0.0958,0.462,0.468,0.294,-0.227,0.0944,-0.1,0.357,0.0561,0.429
TCTTGTAGATCAATAGCGGTTAAGAAAGTGCGCT,1.73,0.605,-0.463,0.835,0.226,0.449,0.123,0.439,0.667,-0.0234
ATCTCTAGGTAAAAGTCCAGTGAATCCCGAGGAT,2.07,1.54,0.922,0.924,0.148,-0.1,0.357,-0.148,0.615,0.582
TCTGCTAGGTGAGTTGGTCAGCTAACGAGCTGCC,1.24,1.52,0.145,-0.743,-1.59,-0.323,-0.828,-0.314,-1.28,0.429

Sequence,PBM binding z-score [1],PBM binding z-score [2],PBM binding z-score [3],PBM binding z-score [4],PBM binding z-score [5],PBM binding z-score [6],PBM binding z-score [7],PBM binding z-score [8],PBM binding z-score [9],PBM binding z-score [10]
GCGACAGGGGCAAAGCAGGTTACCATAAGGTTGG,0.177,0.684,-0.131,-0.736,0.212,0.934,-0.112,1.19,-0.459,1.47
AATACAGGGTCATCGTAGTCCAGAGTACGCACAG,2.79,5.02,1.99,2.18,2.87,5.53,1.22,5.21,0.827,4.73
CCGACTGGAGCATAAGGTTACCATAAGCCAGCCC,0.771,0.172,-0.467,-1.49,-0.0887,0.241,-0.0972,1.11,0.0423,0.916
TCTAGTTGGTCACGGAGATCACACACGACGGGTA,2.55,2.3,0.815,0.952,0.853,0.363,0.241,0.735,0.576,1.57
GATACAGGGTCAGCTGGAGGCCAGAGTATGGAAA,1.09,2.28,-0.601,-0.834,2.9,3.53,-0.0691,5.12,0.139,4.3
ACTAGCAGGACAAGGGTCACTCAAGATTAGTCCG,0.93,3.2,-0.0211,-0.445,2.71,3.31,0.0433,4.23,0.605,3.47
ACAGACGGGTGAGTGAAGGTAACTCAGCTGGACG,-0.0722,0.467,2.8e-05,-1.31,0.113,-0.343,-0.231,0.0341,-0.176,0.0932
TCAGACAGGTGAAGGTAACTCACGTACGCAGTCG,2.67,1.17,0.022,-0.274,0.847,0.479,-0.00874,0.651,0.536,1.07
CCTAACGGGTCAAGGTTATAGCACGGGTGGTACG,0.873,2.74,-0.204,-0.102,2.32,2.84,0.496,3.76,1.14,3.9
GCTGCTAGGACAGGTTGGTCAGCTAACGGGTACG,-0.0688,-0.79,-1.21,-0.812,-0.869,-0.739,-0.561,-0.833,-0.447,0.0113
CCTCGCAGGACAACAGGAGGTCAGAGCTGCCAGA,-0.0217,0.0775,-0.749,-0.93,1.52,1.89,0.261,2.26,-0.0612,2.28
CCTAGCAGGCCAGGGTCAATCAAGCATTTCGCTT,0.298,0.837,-1.44,-2.02,1.08,3.43,-0.3,4.4,0.17,2.72
ATATGTAGGTTACATCCAGGTCATTCAGGCTATG,7.73,7.59,2.75,2.95,2.59,3.82,4.54,3.35,1.06,2.53
ATCGAAAGGACGTGAGGTGAGTATACAGAAAGGC,-0.822,0.152,1.3,0.397,0.165,-0.361,-0.0869,0.0924,0.0832,1.09
CCTTACGGGTCACTGACAGGTTATAGAATTTGGA,3.42,3.6,1.19,0.387,2.22,3.68,0.414,4.32,1.29,3.93
ATCGAAAGGTCGTGAGGTTAGTATACAGAAAGGC,0.453,2.21,1.19,1.52,2.32,3.74,0.823,4.8,1.16,3.99
ATCTCTAGGTAAAGATAGTTCAGTGCATGCAAAT,2.3,1.49,1.11,1.06,0.899,1.1,1.29,0.26,0.906,0.853
GGAACGAGGGCAAGTTGCTAGCAGAGTTTGATGG,3.85,2.46,-0.00966,-0.739,-0.336,0.59,0.303,0.0596,-0.257,2.52
CCTAGCAGGCCAGGGTCACTCAGGCATTTCGCTT,-0.00567,0.705,-1.33,-1.04,0.362,2.21,-0.351,2.78,-0.431,2.47
CCGAGCAGGTTATGGGGCATTCAGGCAACGGTGA,0.393,1.05,-0.884,-0.839,0.261,-0.112,-0.362,0.225,-0.391,1.04
AATACAGGGTCACTAGGCCAGTGTAGGTACGAAT,4.34,5.58,1.71,1.25,2.55,3.37,0.255,4.63,0.647,4.13
GCTAGTTAGTCAGTAAAAGGTCACACACCGGTCG,0.245,2.45,0.12,0.0734,3.34,4.72,0.761,4.98,2.21,3.96
